# Measured values as given in PubChem BioAssay (NCI).
# This is part of a sample that, as a whole, favours compounds with a hit. Of some 83,000 tested, about 20% had one in any assay.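 Method: cells in 96-well plates; compound added at one concentration; 48 h incubation; percent growth measured; values under 10 scored active.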 Values without a mark were called inactive. Calls of active or inactive are those of the source.
# Legend:
# Assay in all cases: NCI-60 one-dose screen, 48 h (100 = growth as untreated, 0 = no growth, -100 = all killed)
# Details in all cases: 10 µM unless noted
# SK-MEL-2 melanoma = test system: SK-MEL-2 melanoma
# EKVX NSCLC = test system: EKVX NSCLC
# SN12C renal = test system: SN12C renal
# UO-31 renal = test system: UO-31 renal
# ACHN renal = test system: ACHN renal
# CAKI-1 renal = test system: CAKI-1 renal
# CCRF-CEM leukemia = test system: CCRF-CEM leukemia
# MOLT-4 leukemia = test system: MOLT-4 leukemia
# SR leukemia = test system: SR leukemia
# RPMI-8226 leukemia = test system: RPMI-8226 leukemia
# OVCAR-5 ovarian = test system: OVCAR-5 ovarian
# OVCAR-4 ovarian = test system: OVCAR-4 ovarian
# SK-OV-3 ovarian = test system: SK-OV-3 ovarian
# IGROV1 ovarian = test system: IGROV1 ovarian
# OVCAR-3 ovarian = test system: OVCAR-3 ovarian
# NCI/ADR-RES ovarian = test system: NCI/ADR-RES ovarian
# A498 renal = test system: A498 renal
# OVCAR-8 ovarian = test system: OVCAR-8 ovarian
# HS 578T breast = test system: HS 578T breast
# TK-10 renal = test system: TK-10 renal
SMILES,growth (SK-MEL-2 melanoma),growth (EKVX NSCLC),growth (SN12C renal),growth (UO-31 renal),growth (ACHN renal),growth (CAKI-1 renal),growth (CCRF-CEM leukemia),growth (MOLT-4 leukemia),growth (SR leukemia),growth (RPMI-8226 leukemia),growth (OVCAR-5 ovarian),growth (OVCAR-4 ovarian),growth (SK-OV-3 ovarian) [%],growth (IGROV1 ovarian),growth (OVCAR-3 ovarian),growth (NCI/ADR-RES ovarian),growth (A498 renal) [%],growth (OVCAR-8 ovarian),growth (HS 578T breast),growth (TK-10 renal) [%]
CCCc1cc(=O)oc2c3c(c4c(c12)OC(C)(C)C=C4)O[C@@H](C)[C@H](C)C3=O,97.1%,63%,82.7%,71.9%,84.2%,72.8%,70.3%,69.1%,65.4%,56.1%,-19.4% (active),67.8%,92.3,74.8%,86.6%,0.517% (active),,,,
CC(=O)Nc1ccc(-c2cc3c(NCc4ccc(F)cc4)ncnc3s2)cc1,95.4%,67.5%,72.6%,62.2%,65.5%,61.6%,96.3%,95.3%,77.2%,,78.1%,44.5%,69.5,61.1%,81.6%,69.4%,61.9,26.9%,70.3%,
Nc1c(-c2nc3ccccc3c(=O)[nH]2)nnn1-c1ccc(Cl)cc1,96.3%,103%,95.4%,48%,87%,70.2%,90.2%,87.7%,56.2%,90.6%,97.8%,-4.08% (active),68.5,83%,89.2%,56.4%,57.4,56.1%,51.1%,
CC(c1ccc(-n2cccn2)cc1)c1cnc(N2CCc3ccc(C(N)=O)cc3C2)s1 (stereo unspecified),51.7%,54.3%,86.9%,51.8%,,,33.4%,8.64% (active),53.5%,34.5%,92.8%,42%,68.6,79.8%,71.5%,32.1%,81,34.9%,100%,68.6
CCN(CC)CCOC(=O)N1c2ccccc2Sc2ccccc21,97.9%,106%,101%,87.9%,,,69.1%,96.1%,98.6%,85.6%,101%,101%,98,94.1%,107%,96.1%,97.1,101%,91.7%,88.2
CCCCCCCC/C=C/CCCCCCCC1=NCC[N+]1(CCO)CCO,102%,76.4%,76%,65.4%,82.2%,52.5%,31.4%,41.7%,17.4%,38.6%,77.5%,,88,-8.63% (active),59.9%,94.9%,73.4,80.6%,88.6%,
O=C(Nc1ccccc1Cl)OCCN1CCOCC1,96.7%,104%,98%,92.4%,,,86%,92.3%,103%,101%,110%,110%,112,107%,105%,104%,129,107%,120%,92.8
[2H]c1nc(Nc2ncc(F)c(-c3cc(F)c4nc(C)n(C(C)C)c4c3)n2)c([2H])c([2H])c1CN1CCN(C([2H])([2H])C([2H])([2H])[2H])CC1,50.1%,51.7%,54.3%,23.2%,,,35.2%,,36.3%,42.8%,55.6%,74.2%,,47.3%,71%,81%,44.3,67.1%,35.7%,21.6
C=C1C(=O)O[C@H]2[C@H]1CC/C(C(=O)NCCCCCCCCNC(=O)/C1=C/CC[C@@]3(C)O[C@H]3[C@H]3OC(=O)C(=C)[C@@H]3CC1)=C\CC[C@@]1(C)O[C@@H]21,80.1%,97.2%,76.2%,80.8%,,,4.79% (active),15.2%,20.2%,33.6%,97.1%,73.1%,,63.3%,33.1%,103%,107,93.4%,90.5%,64.4
CC(C)N(CCOC(=O)Nc1ccccc1Cl)C(C)C,104%,99.7%,99.1%,85.1%,,,83.7%,,89.7%,96%,111%,119%,,107%,112%,105%,109,99.7%,95.8%,108
CN1C[C@@H](c2ccc(Cl)cc2)[C@]2(NC(=S)N(c3ccc(F)c(Cl)c3)C2=O)[C@@]12C(=O)NC1C=CC(Cl)=C[C@H]12 (stereo partly specified),53.3%,50.7%,-63.2% (active),26.1%,,,6.69% (active),3.29% (active),0.495% (active),2.67% (active),52.8%,57%,,41.9%,48.5%,42%,66.8,60%,77.6%,82
CCN(CC)CC(=O)Nc1cccc(C(=O)OC(C)C)c1,81.9%,96.4%,107%,89.7%,,,86.6%,96.2%,95.2%,105%,104%,103%,,104%,103%,97%,140,108%,120%,87.5
CC(C)(C)c1ccc(C(=O)Nc2sc3c(c2C(N)=O)CCC(=O)C3)cc1,2.34% (active),5.58% (active),-1.37% (active),-99.6% (active),-98.6% (active),-74.9% (active),1.49% (active),4.19% (active),11.1%,,12.3%,-91.1% (active),,-21.6% (active),-78.8% (active),-0.603% (active),,8.88% (active),-12% (active),
COc1ccccc1NC(=O)Nc1ccc(-c2nc3ccccc3o2)cc1,130%,92.8%,98.7%,94.5%,95.4%,103%,101%,75.1%,69%,96.7%,104%,95.3%,,104%,109%,98.4%,,102%,99%,
CCCCNCC(=O)Nc1ccc(C(=O)OCC)cc1,93%,98.3%,104%,91.8%,,,79.4%,80.7%,87%,94%,109%,114%,105,105%,113%,107%,101,104%,108%,96.1
Cc1ccc(NC(=O)C(Cl)Cl)cc1,83.6%,109%,98.9%,,100%,103%,100%,14.2%,97.2%,97%,98.5%,116%,105,95.4%,112%,99.9%,80.9,99.5%,102%,94.3
N#Cc1cccc(-c2nc3ccccn3c2NCCN2CCOCC2)c1,100%,104%,96%,,98.3%,85.1%,92.5%,96.5%,,90.4%,94.4%,30%,86.3,97.8%,96.9%,98.2%,99.1,90.7%,96.2%,101
